From ChEMBL document CHEMBL2218924, “A broad activity screen in support of a chemogenomic map for kinase signalling research and drug discovery” (Biochem J, 2013)

Experiments:
[1] = molecular target: T1, Serine/threonine-protein kinase D2 (Homo sapiens) (UniProt Q9BZL6); details: at 1 µM
T1 sequence (whole entry): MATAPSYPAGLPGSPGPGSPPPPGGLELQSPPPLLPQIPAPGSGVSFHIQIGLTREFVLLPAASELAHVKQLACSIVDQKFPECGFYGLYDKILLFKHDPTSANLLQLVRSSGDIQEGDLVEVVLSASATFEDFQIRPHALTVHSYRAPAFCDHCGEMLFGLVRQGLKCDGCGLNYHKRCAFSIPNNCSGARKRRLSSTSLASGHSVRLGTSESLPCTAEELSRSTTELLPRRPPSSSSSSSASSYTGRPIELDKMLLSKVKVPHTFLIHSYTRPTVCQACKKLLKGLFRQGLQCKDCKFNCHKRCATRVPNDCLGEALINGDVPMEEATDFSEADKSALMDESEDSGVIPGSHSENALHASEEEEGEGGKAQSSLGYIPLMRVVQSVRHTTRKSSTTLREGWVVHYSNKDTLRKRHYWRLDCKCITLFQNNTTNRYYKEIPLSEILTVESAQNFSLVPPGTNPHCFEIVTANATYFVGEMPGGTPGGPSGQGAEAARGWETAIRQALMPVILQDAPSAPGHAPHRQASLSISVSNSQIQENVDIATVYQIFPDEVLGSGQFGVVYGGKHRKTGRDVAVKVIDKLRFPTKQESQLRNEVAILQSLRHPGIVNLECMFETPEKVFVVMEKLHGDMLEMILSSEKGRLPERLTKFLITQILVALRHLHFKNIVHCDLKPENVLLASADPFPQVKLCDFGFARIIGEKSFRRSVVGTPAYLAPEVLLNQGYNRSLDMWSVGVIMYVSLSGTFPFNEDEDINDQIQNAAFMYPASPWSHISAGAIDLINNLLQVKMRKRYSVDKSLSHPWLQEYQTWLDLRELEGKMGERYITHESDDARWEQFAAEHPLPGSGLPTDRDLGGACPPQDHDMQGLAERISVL

[2] = molecular target: T1, Serine/threonine-protein kinase D2 (Homo sapiens); details: at 10 µM
[3] = molecular target: T2, cGMP-dependent protein kinase 1 (Homo sapiens) (UniProt Q13976); details: at 1 µM
T2 sequence (whole entry): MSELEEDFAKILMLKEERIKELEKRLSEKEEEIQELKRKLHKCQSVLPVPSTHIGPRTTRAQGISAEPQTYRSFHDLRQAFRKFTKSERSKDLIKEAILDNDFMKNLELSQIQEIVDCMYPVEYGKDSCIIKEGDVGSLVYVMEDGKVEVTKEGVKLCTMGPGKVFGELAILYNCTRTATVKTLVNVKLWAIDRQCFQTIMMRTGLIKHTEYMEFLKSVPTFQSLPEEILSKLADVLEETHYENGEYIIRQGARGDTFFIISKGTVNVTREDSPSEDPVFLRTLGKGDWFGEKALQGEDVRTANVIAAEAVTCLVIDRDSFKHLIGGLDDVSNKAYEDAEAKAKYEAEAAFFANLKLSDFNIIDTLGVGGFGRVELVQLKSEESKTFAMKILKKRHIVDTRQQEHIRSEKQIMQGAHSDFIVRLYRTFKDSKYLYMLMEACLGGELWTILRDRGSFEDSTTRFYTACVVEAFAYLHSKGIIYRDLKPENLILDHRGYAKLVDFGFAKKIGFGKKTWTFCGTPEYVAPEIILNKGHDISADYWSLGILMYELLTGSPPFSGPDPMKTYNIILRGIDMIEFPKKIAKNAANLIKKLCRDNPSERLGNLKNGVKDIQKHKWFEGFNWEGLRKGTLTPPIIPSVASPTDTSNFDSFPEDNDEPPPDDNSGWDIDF

[4] = molecular target: T2, cGMP-dependent protein kinase 1 (Homo sapiens); details: at 1 µM; remark: listed apart in the source
[5] = molecular target: T2, cGMP-dependent protein kinase 1 (Homo sapiens); details: at 10 µM
[6] = molecular target: T3, MAP kinase-activated protein kinase 5 (Homo sapiens) (UniProt Q8IW41); details: at 1 µM
T3 sequence (whole entry): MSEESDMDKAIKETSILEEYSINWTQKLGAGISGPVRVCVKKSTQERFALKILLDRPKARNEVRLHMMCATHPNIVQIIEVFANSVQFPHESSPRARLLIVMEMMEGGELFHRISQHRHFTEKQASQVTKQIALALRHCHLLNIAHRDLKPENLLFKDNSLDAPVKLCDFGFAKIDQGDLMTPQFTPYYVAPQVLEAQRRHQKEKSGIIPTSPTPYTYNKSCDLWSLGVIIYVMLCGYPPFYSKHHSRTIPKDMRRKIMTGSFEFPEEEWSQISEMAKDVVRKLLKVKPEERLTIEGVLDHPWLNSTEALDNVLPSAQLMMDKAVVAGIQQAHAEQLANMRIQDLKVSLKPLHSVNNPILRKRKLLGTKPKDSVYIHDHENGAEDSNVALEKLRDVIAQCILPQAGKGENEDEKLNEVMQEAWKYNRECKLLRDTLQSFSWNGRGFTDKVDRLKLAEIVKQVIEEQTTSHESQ

[7] = molecular target: T3, MAP kinase-activated protein kinase 5 (Homo sapiens); details: at 10 µM
[8] = molecular target: Serine/threonine-protein kinase N2 (Homo sapiens) (UniProt Q16513); details: at 1 µM
[9] = molecular target: Serine/threonine-protein kinase N2 (Homo sapiens) (UniProt Q16513); details: at 10 µM
[10] = molecular target: T2, cGMP-dependent protein kinase 1 (Homo sapiens); details: at 10 µM; remark: listed apart in the source

Sequence of Serine/threonine-protein kinase N2 (Homo sapiens) (Q16513 whole entry, looked up): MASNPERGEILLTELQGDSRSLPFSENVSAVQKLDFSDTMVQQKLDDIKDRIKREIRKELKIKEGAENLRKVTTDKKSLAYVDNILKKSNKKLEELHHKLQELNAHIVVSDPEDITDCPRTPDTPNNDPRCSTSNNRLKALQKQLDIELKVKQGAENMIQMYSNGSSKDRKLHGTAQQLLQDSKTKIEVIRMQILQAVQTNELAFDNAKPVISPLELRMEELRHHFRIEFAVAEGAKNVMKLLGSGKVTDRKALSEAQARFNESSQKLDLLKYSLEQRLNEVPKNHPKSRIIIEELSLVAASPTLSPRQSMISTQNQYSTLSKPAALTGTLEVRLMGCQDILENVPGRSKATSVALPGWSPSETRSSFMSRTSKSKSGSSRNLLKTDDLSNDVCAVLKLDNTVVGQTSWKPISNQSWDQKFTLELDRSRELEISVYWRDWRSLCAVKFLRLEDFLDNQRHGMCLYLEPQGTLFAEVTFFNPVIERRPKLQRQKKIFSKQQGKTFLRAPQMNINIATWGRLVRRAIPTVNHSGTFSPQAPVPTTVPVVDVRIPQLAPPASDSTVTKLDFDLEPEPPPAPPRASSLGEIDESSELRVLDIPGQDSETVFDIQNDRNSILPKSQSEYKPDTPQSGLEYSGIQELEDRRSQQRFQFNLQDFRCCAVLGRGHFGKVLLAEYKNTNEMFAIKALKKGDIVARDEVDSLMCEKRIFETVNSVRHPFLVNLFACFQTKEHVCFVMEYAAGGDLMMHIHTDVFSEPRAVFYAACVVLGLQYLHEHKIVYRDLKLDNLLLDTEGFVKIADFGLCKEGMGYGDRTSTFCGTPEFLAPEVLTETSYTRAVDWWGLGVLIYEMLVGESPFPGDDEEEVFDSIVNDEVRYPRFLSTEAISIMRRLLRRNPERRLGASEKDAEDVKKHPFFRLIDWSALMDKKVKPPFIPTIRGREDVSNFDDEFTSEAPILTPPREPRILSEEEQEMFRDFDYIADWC

SMILES	residual activity [1] [%]	residual activity [2] [%]	residual activity [3] [%]	residual activity [4] [%]	residual activity [5] [%]	residual activity [6] [%]	residual activity [7] [%]	residual activity [8] [%]	residual activity [9] [%]	residual activity [10] [%]
CC(C)(C)c1cc(C=C(C#N)C#N)cc(Br)c1O	100	105	107	66	60	107	65	104	117	–
COc1ccc2c(c1)/C(=C/c1cnc[nH]1)C(=O)N2	97	39	–	–	–	122	63	–	40	–
COc1ccc2c(c[n+](C)c3c4cc5c(cc4ccc23)OCO5)c1OC	–	–	–	92	87	84	52	–	92	92
CCn1cnc2c(Nc3cccc(Cl)c3)nc(N[C@@H]3CCCC[C@@H]3N)nc21	97	96	92	89	70	119	124	80	49	88
COc1cc2ncnc(Nc3ccc(OCc4ccccc4)cc3)c2cc1OC	98	98	115	72	88	111	83	109	111	125
O=C1Nc2ccc3ncsc3c2/C1=C/c1c[nH]cn1	30	3	13	7	1	49	18	4	2	2
c1cc(-c2cnn3cc(-c4ccc(OCCN5CCCCC5)cc4)cnc23)ccn1	–	–	73	66	12	–	–	47	6	25
